Data as given in the supplement of paper PMC12808144.

tested on: Mel-DCC-11-R; experiment: cell viability relative to DMSO control (fraction of DMSO control); higher = less cytotoxic, active = 0.8 or less; conditions: 1 µM; 120 h; vemurafenib co-treatment 0 µM
Method: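 Same 315-drug TargetMol library at 1 µM in duplicate, 120 h, ATPlite luminescence normalised to DMSO controls, on the vemurafenib-resistant subline Mel-DCC-11-R cultured alone or with 8 µM vemurafenib co-treatment (Mel-DCC-11-R + V).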

Row | SMILES | cell viability
1 | O=c1[nH]c(=O)n(C2CCCO2)cc1F (stereo not given) [Tegafur] | 0.895 (inactive)
2 | CC(C)(C#N)c1cc(Cn2cncn2)cc(C(C)(C)C#N)c1 [Anastrozole] | 1 (inactive)
3 | OC[C@H]1O[C@@H](n2cnc3c2NC=NC[C@H]3O)C[C@@H]1O [Pentostatin] | 0.905 (inactive)
4 | N#CC[C@@H](C1CCCC1)n1cc(-c2ncnc3[nH]ccc23)cn1 [S-Ruxolitinib] | 1.01 (inactive)
5 | O=C(Nc1c(Cl)cncc1Cl)c1ccc(OC(F)F)c(OCC2CC2)c1 [Roflumilast] | 1.15 (inactive)
6 | COc1ccc(C[C@H](N)C(=O)N[C@H]2[C@@H](O)[C@H](n3cnc4c(N(C)C)ncnc43)O[C@@H]2CO)cc1.Cl.Cl [Puromycin dihydrochloride] | 0.309 (active)
7 | CN(C)CCCN1c2ccccc2Sc2ccc(Cl)cc21.Cl [Chlorpromazine hydrochloride] | 1.06 (inactive)
8 | COc1cc2c(Nc3ccc(Br)cc3F)ncnc2cc1OCC1CCN(C)CC1 [Vandetanib] | 1.29 (inactive)
9 | Cc1nc2ccc(CN(C)c3ccc(C(=O)N[C@@H](CCC(=O)O)C(=O)O)s3)cc2c(=O)[nH]1 [Raltitrexed] | 1.16 (inactive)
10 | CC[C@@]1(O)C(=O)OCc2c1cc1n(c2=O)Cc2cc3cc(O)ccc3nc2-1 [10-Hydroxycamptothecin] | 0.478 (active)
11 | CO[C@H]1C=CO[C@@]2(C)Oc3c(C)c(O)c4c(O)c(c(/C=N/N5CCN(C)CC5)c(O)c4c3C2=O)NC(=O)/C(C)=C\C=C/[C@H](C)[C@H](O)[C@@H](C)[C@@H](O)[C@@H](C)[C@H](OC(C)=O)[C@@H]1C [Rifampicin] | 0.882 (inactive)
12 | Nc1[nH]c(=O)ncc1F [Fluorocytosine] | 0.936 (inactive)
13 | O=C(CCBr)N1CCN(C(=O)CCBr)CC1 [Pipobroman] | 0.832 (inactive)
14 | CC(C)C[C@H](NC(=O)[C@H](Cc1ccccc1)NC(=O)c1cnccn1)B(O)O [Bortezomib] | 0.0464 (active)
15 | COc1cc(Nc2c(C#N)cnc3cc(OCCCN4CCN(C)CC4)c(OC)cc23)c(Cl)cc1Cl [Bosutinib] | 0.914 (inactive)
16 | CNC(=O)c1ccc(N2C(=S)N(c3ccc(C#N)c(C(F)(F)F)c3)C(=O)C2(C)C)cc1F [Enzalutamide] | 0.889 (inactive)
17 | C=C(c1ccc(C(=O)O)cc1)c1cc2c(cc1C)C(C)(C)CCC2(C)C [Bexarotene] | 1.07 (inactive)
18 | CCc1cnn2c(NCc3ccc[n+]([O-])c3)cc(N3CCCC[C@H]3CCO)nc12 [Dinaciclib] | 0.062 (active)
19 | COc1cc([C@@H]2c3cc4c(cc3[C@@H](O[C@@H]3O[C@@H]5CO[C@@H](c6cccs6)O[C@H]5[C@H](O)[C@H]3O)[C@H]3COC(=O)[C@H]23)OCO4)cc(OC)c1O [Teniposide] | 1.39 (inactive)
20 | CC1=C(/C=C/C(C)=C/C=C/C(C)=C/C=C/C=C(C)/C=C/C=C(C)/C=C/C2=C(C)CCCC2(C)C)C(C)(C)CCC1 [Beta-Carotene] | 0.829 (inactive)

same assay, conditions: 1 µM; 120 h; vemurafenib co-treatment 8 µM

Row | SMILES | cell viability
21 | O=c1[nH]c(=O)n(C2CCCO2)cc1F (stereo not given) [Tegafur] | 0.865 (inactive)
22 | CC(C)(C#N)c1cc(Cn2cncn2)cc(C(C)(C)C#N)c1 [Anastrozole] | 1.01 (inactive)
23 | OC[C@H]1O[C@@H](n2cnc3c2NC=NC[C@H]3O)C[C@@H]1O [Pentostatin] | 1.2 (inactive)
24 | N#CC[C@@H](C1CCCC1)n1cc(-c2ncnc3[nH]ccc23)cn1 [S-Ruxolitinib] | 1.28 (inactive)
25 | O=C(Nc1c(Cl)cncc1Cl)c1ccc(OC(F)F)c(OCC2CC2)c1 [Roflumilast] | 1.31 (inactive)
26 | COc1ccc(C[C@H](N)C(=O)N[C@H]2[C@@H](O)[C@H](n3cnc4c(N(C)C)ncnc43)O[C@@H]2CO)cc1.Cl.Cl [Puromycin dihydrochloride] | 0.58 (active)
27 | CN(C)CCCN1c2ccccc2Sc2ccc(Cl)cc21.Cl [Chlorpromazine hydrochloride] | 1.11 (inactive)
28 | COc1cc2c(Nc3ccc(Br)cc3F)ncnc2cc1OCC1CCN(C)CC1 [Vandetanib] | 1.01 (inactive)
29 | Cc1nc2ccc(CN(C)c3ccc(C(=O)N[C@@H](CCC(=O)O)C(=O)O)s3)cc2c(=O)[nH]1 [Raltitrexed] | 1.09 (inactive)
30 | CC[C@@]1(O)C(=O)OCc2c1cc1n(c2=O)Cc2cc3cc(O)ccc3nc2-1 [10-Hydroxycamptothecin] | 0.249 (active)
31 | CO[C@H]1C=CO[C@@]2(C)Oc3c(C)c(O)c4c(O)c(c(/C=N/N5CCN(C)CC5)c(O)c4c3C2=O)NC(=O)/C(C)=C\C=C/[C@H](C)[C@H](O)[C@@H](C)[C@@H](O)[C@@H](C)[C@H](OC(C)=O)[C@@H]1C [Rifampicin] | 0.848 (inactive)
32 | Nc1[nH]c(=O)ncc1F [Fluorocytosine] | 1.08 (inactive)
33 | O=C(CCBr)N1CCN(C(=O)CCBr)CC1 [Pipobroman] | 0.897 (inactive)
34 | CC(C)C[C@H](NC(=O)[C@H](Cc1ccccc1)NC(=O)c1cnccn1)B(O)O [Bortezomib] | 0.048 (active)
35 | COc1cc(Nc2c(C#N)cnc3cc(OCCCN4CCN(C)CC4)c(OC)cc23)c(Cl)cc1Cl [Bosutinib] | 1.14 (inactive)
36 | CNC(=O)c1ccc(N2C(=S)N(c3ccc(C#N)c(C(F)(F)F)c3)C(=O)C2(C)C)cc1F [Enzalutamide] | 1.09 (inactive)
37 | C=C(c1ccc(C(=O)O)cc1)c1cc2c(cc1C)C(C)(C)CCC2(C)C [Bexarotene] | 1.59 (inactive)
38 | CCc1cnn2c(NCc3ccc[n+]([O-])c3)cc(N3CCCC[C@H]3CCO)nc12 [Dinaciclib] | 0.0642 (active)
39 | COc1cc([C@@H]2c3cc4c(cc3[C@@H](O[C@@H]3O[C@@H]5CO[C@@H](c6cccs6)O[C@H]5[C@H](O)[C@H]3O)[C@H]3COC(=O)[C@H]23)OCO4)cc(OC)c1O [Teniposide] | 0.638 (active)
40 | CC1=C(/C=C/C(C)=C/C=C/C(C)=C/C=C/C=C(C)/C=C/C=C(C)/C=C/C2=C(C)CCCC2(C)C)C(C)(C)CCC1 [Beta-Carotene] | 0.851 (inactive)
